Structures are written as SMILES. Inconclusive results are not listed. Active and inactive are the calls of the source. Calls come from the whole dose curve; as a rule, active = well fitted inhibition curve with a large enough effect; inconclusive = small, poorly fitted or top-dose-only effect; inactive = no such curve, though single readings can be large or run the other way.
Potency is the fitted concentration of half-maximal effect.

The test can be described thus: qHTS Screen of the MIPE 4.0 Collection Against Ewings Sarcoma (TC32) (AID 1259256). Note: nearly all actives have a fitted effect of over 45% in size. Conditions: TC32 Ewing sarcoma viability, CellTiter-Glo, 48 h; series mostly up to 45.8 µM. The source says: There is a large unmet medical need for treatments for Ewing sarcoma, a pediatric sarcoma. We sought to identify compounds that inhibited Ewing sarcoma cells in vitro with the goal to then test promising drugs in two drug combinations in vitro to look for synergistic drug combinations. Promising combinations would then proceed to additional validation, including in vivo testing.
Using the NCATS developed oncology compound library called the Mechanism of Interrogation Plate (MIPE), four Ewing sarcoma cell lines were evaluated (TC32, TC71, RDES, EW8). Compounds, in a 12-point titration series, were incubated with cells for 48 hours and the read out was cell viability (CellTiter-Glo from Promega). These initial experiments were used to select appropriate concentrations of each single agent for subsequent two-drug matrix combinations such that the concentrations in the matrices would span both activity and non-activity.
Cells, in the log phase of growth, were seeded in 5 uL of RPMI plus 5% FBS, […] L-glutamine, 100 U/ml penicillin and 100 ug/ml streptomycin into 1536-well solid-bottom white tissue culture treated Greiner Bio One Plates (789173-F) using a MultiDrop Combi (Thermofisher Scientific) dispenser and a small sterile cassette. One column was media alone to be used as a :"no cells" control. The plates were then covered with sterilized stainless steel gasketed lids from Kalypsys. After allowing cells to attach for 4 hours, 23 nL of test compound or control (negative control DMSO and positive control 9.2 uM Bortezomib-final) were added from a 1536-well polypropylene compound source plate to each well using a 1536 head pin tool from Kalypsys. Cells were then incubated for 48 hours at 37C, 95% relative humidity and 5% CO2. After 48 hours, plates were removed from the incubator and 3 uL of CellTiter-Glo (Promega) was added using an Aurora Flying Reagent Dispenser Bioraptor. Plates were incubated at room temperature for 10 minutes prior to reading the luminescence on the Viewlux (PerkinElmer). The relative luciferase units are used to calculate the percent activity using the activity of DMSO in the cells and no cells columns for normalization of no inhibition and full inhibition respectively.
For orientation: In qHTS, concentration-response curves come from the screen itself.
Turning to `N#CC1(c2ccc(NC(=O)c3cccnc3NCc3ccncc3)cc2)CCCC1`, the Potency entry is “inactive”.

For the molecule `O=C(O)[C@H]1O[C@H](Oc2cc3oc(-c4ccccc4)cc(=O)c3c(O)c2O)[C@H](O)[C@@H](O)[C@H]1O`, the Potency is 18.7 µM (active).

Turning to `CC(=Cc1ccccc1)C=C1SC(=S)N(CC(=O)O)C1=O`, the Potency entry was “inactive”.

With `CC(C)(C)Cn1c(N)nc2ccc(-c3[nH]c(C(C)(C)C)nc3-c3ccc(F)cc3)nc21`, the Potency is 13.2 µM (active).

`O=C(CCN1CCN(C(=O)OCc2cc(Cl)cc(Cl)c2)CC1)c1ccc2[nH]c(=O)oc2c1`: the Potency result was “inactive”.

As to `NC(=O)[C@@H](CCC(F)(F)F)N(Cc1ccc(-c2ncon2)cc1F)S(=O)(=O)c1ccc(Cl)cc1`, the Potency was 14.8 µM (active).

For the molecule `O=C(NC1CCOCC1)c1ccc(-c2cc(-c3cn[nH]c3-c3ccccn3)ccn2)cc1`, the Potency result was “inactive”.

As for `CN1CCN(CCOc2cc(OC3CCOCC3)c3c(Nc4c(Cl)ccc5c4OCO5)ncnc3c2)CC1`, the Potency was 29.6 µM (active).

For the molecule `Cc1cc(OCCCc2c(C(=O)O)n(Cc3cccnc3)c3c(-c4c(COc5ccc(N6CCN([S+](C)(=O)[O-])CC6)cc5)nn(C)c4C)cccc23)cc(C)c1Cl`, the Potency was 23.5 µM (active).

On to `C[C@@H]1CCN(C(=O)CC#N)C[C@H]1N(C)c1ncnc2[nH]ccc12`, for which the Potency result was “inactive”.

Consider `Nc1ncnc2ccccc12`, for which the Potency result was “inactive”.

`CC(=O)Nc1ccc([C@H](C)C(=O)Nc2ncc(C(C)C)s2)cc1`: the Potency was 4.18 µM (active).

As for `NS(=O)(=O)c1cccc2c1C(=O)c1cccc(O)c1C2=O`, the Potency is 1.87 µM (active).

In the case of `COc1ccc(-n2c(C)c([N+](=O)[O-])c3ccc(O)cc32)cc1`, the Potency was 26.4 µM (active).

Regarding `CC[C@H]1OC(=O)[C@H](C)C(=O)[C@H](C)[C@@H](O[C@H]2O[C@H](C)C[C@H](N(C)C)[C@@H]2O)[C@](C)(OC)C[C@@H](C)C(=O)[C@H](C)[C@H]2N(CCCCn3cnc(-c4cccnc4)c3)C(=O)O[C@]12C`, the Potency is 16.6 µM (active).

Consider `c1ccc2c(Cc3c[nH]c4ccccc34)c[nH]c2c1`, for which the Potency was 4.18 µM (active).

For `N[C@@]1(C(=O)O)CS(=O)(=O)[C@H]2[C@H](C(=O)O)[C@H]21`, the Potency is 18.7 µM (active).

Consider `CC(C)(Cc1ccc2ccccc2c1)NC[C@@H](O)COc1cccc(Cl)c1C#N`, for which the Potency is 14.8 µM (active).

`CO[C@@H](C(=O)N1Cc2[nH]nc(NC(=O)c3ccc(N4CCN(C)CC4)cc3)c2C1)c1ccccc1`: the Potency is 0.0662 µM (active).

In the case of `O=c1ccn([C@@H]2O[C@H](CO)[C@H](O)[C@H]2O)c(=O)[nH]1`, the Potency entry was “inactive”.

Consider `Cc1nnc(C(C)C)n1C1C[C@H]2CC[C@@H](C1)N2CC[C@H](NC(=O)C1CCC(F)(F)CC1)c1ccccc1` (stereo not given in full), for which the Potency is 26.4 µM (active).

As for `COc1cc2ncnc(-n3nc(-c4ccccn4)nc3N)c2cc1OC`, the Potency is 18.7 µM (active).

For `COc1ccc2cccc(CCNC(C)=O)c2c1`, the Potency entry was “inactive”.

Consider `CC(=O)Oc1cc2c(s1)CCN(C(C(=O)C1CC1)c1ccccc1F)C2` (stereo not given), for which the Potency was 2.96 µM (active).

For `COc1ccc(-c2coc3cc(O)ccc3c2=O)cc1`, the Potency entry is “inactive”.

Turning to `C[C@H](NC(=O)C(=O)Nc1ccccc1C(C)(C)C)C(=O)N[C@@H](CC(=O)O)C(=O)COc1c(F)c(F)cc(F)c1F`, the Potency result is “inactive”.

In the case of `O=C(O)C(O)Cc1ccc(O)c(O)c1` (stereo not given), the Potency entry is “inactive”.

`CCOC1OC(=O)C[C@H]1NC(=O)[C@@H]1CCCN1C(=O)[C@@H](NC(=O)c1ccc(N)c(Cl)c1)C(C)(C)C` (stereo not given in full): the Potency result was “inactive”.

For `Nc1nc(F)nc2c1ncn2[C@@H]1O[C@H](COP(=O)(O)O)[C@@H](O)[C@H]1O`, the Potency was 16.6 µM (active).

As to `Cc1[nH]c(C=C2C(=O)Nc3ccc(S(=O)(=O)Cc4c(Cl)cccc4Cl)cc32)c(C)c1C(=O)N1CCC[C@H]1CN1CCCC1`, the Potency was 37.2 µM (active).

`CC(C)OC(=O)CCCC=CC[C@@H]1[C@H](C=C[C@@H](O)COc2cccc(C(F)(F)F)c2)[C@H](O)C[C@@H]1O`: the Potency result was “inactive”.

For `O=c1c(-c2ccc(O)cc2)coc2cc(OC3O[C@H](CO)[C@H](O)[C@H](O)[C@H]3O)cc(O)c12` (stereo not given in full), the Potency was 10.5 µM (active).

As to `CCOC(=O)C1=C(N)Oc2ccc(Br)cc2C1C(C#N)C(=O)OCC` (stereo not given), the Potency is 37.2 µM (active).

In the case of `CO[C@H]1C=CC=C(C)C(=O)NC2=CC(=O)C(NCCN(C)C)=C(C[C@@H](C)C[C@H](OC)[C@@H](O)[C@@H](C)C=C(C)[C@@H]1OC(N)=O)C2=O`, the Potency is 0.0469 µM (active).

Consider `O=C(O)c1cc(O)c2c(c1)C(=O)c1cccc(O)c1C2=O`, for which the Potency entry is “inactive”.

On to `COc1ccc(Cc2ccc(NC(N)=O)cc2)cc1-c1cccc(Cl)c1`, for which the Potency was 23.5 µM (active).

Regarding `N[C@H](CSC(c1ccccc1)(c1ccccc1)c1ccccc1)C(=O)O`, the Potency result was “inactive”.

As to `CC(C(=O)O)c1ccc(-c2ccccc2)c(F)c1` (stereo not given), the Potency is 11.8 µM (active).

Take `CC(=O)OC1C(C)OC(Oc2c(-c3ccc(O)cc3)oc3cc(O)cc(O)c3c2=O)C(O)C1OC(C)=O` (stereo not given): the Potency entry was “inactive”.

Turning to `COc1ccc(Cc2nccc3cc(OC)c(OC)cc23)cc1OC`, the Potency is 23.5 µM (active).

(Values after PubChem BioAssay (NCATS).)
